Ec RNAP inh – inhibitors of Escherichia coli RNA polymerase; P0A8V2; E. coli RNA polymerase, fluorescence transcription assay; inhibition, %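 (tested at 10 µM)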; 62,000 compounds, 0.2% hits; in the data active = inhibition above about 20%
TNAP act mid DEA – human TNAP activation, intermediate phosphate acceptor | P05186 | purified TNAP, CDP-star luminescence, 100 mM DEA, 30 min; stronger effect = higher value; scale: 0 levamisole-inhibited, 1 vehicle-only enzyme | activation factor at 20 µM | 64,000 tested, under 10 active | AID 813;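 active = activation factor of at least 2 at 20 µM, relative to controls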
Target sequence (P05186 whole entry, looked up): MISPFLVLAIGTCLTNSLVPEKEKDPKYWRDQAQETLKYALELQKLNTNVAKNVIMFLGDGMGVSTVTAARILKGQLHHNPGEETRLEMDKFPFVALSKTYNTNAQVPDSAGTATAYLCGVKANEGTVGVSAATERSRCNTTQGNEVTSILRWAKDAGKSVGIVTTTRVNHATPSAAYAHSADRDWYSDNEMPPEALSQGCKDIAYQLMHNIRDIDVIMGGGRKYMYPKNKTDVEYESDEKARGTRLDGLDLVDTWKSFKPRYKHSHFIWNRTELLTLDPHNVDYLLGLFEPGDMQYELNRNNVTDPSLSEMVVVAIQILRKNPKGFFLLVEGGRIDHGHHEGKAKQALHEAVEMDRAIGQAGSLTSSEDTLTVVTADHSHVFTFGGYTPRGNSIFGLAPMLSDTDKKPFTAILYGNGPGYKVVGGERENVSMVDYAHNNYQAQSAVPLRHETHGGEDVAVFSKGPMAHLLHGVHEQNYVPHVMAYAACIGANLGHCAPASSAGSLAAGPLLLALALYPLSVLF
PLAP act – human PLAP activation; P05187; purified PLAP enzyme, luminescent substrate read-out; stronger effect = higher value; activation fold at 20 µM; 96,000 compounds, 1.2% hits; in the data active = activation fold above about 2
A number is an active result; . = inactive; / = no result given. This excerpt belongs to a sample that is enriched for hits.

SMILES	Ec RNAP inh	TNAP act mid DEA	PLAP act
CCOC(=O)c1c(C2COc3ccccc3O2)csc1NC(=O)c1ccco1 (configuration not stated)	.	.	.
Cc1cc(C)nc(NC2=NCC(=O)N2c2cc(Cl)cc(Cl)c2)n1	/	.	.
CCCCCCNC(=O)c1c(N)n(/N=C/c2ccco2)c2nc3ccccc3nc12	.	.	/
Cc1cc(S(=O)(=O)Nc2nc(CN3CCOCC3)nc3sc4c(c23)CCCC4)ccc1F	/	/	.
CC(C)c1cc(=O)oc2c3c4c(cc12)CCCN4CCC3	.	.	2
CC(C)(C)c1ccc(C(=O)CSc2n[nH]c(=O)[nH]c2=O)cc1	/	/	.
c1ccc(-c2n[nH]c(-c3ccccn3)n2)cc1	/	/	2.2
CSc1nc(Oc2ccc(=O)n(C)n2)nc(N(C)C)n1	/	/	.
O=C(c1ccc2nc(N3CCOCC3)sc2c1)N1CCC(Cc2ccccc2)CC1	/	/	.
Cc1cc2nc(C)n(CCCNC(=O)Nc3ccc(F)cc3)c2cc1C	/	/	2.3
CCCCCOc1ccc(CSC(=N)N)cc1[N+](=O)[O-]	/	/	.
COc1ccc(NC(=O)N2CCCC(c3nc(-c4ccc(C(C)C)cc4)no3)C2)cc1 (configuration not stated)	/	.	.
CCN(CCNC(=O)C1CCN(Cc2nc(-c3cccc(Cl)c3)oc2C)CC1)c1ccccc1	.	.	2
Cc1ccc(-c2cc(-c3ccccc3Cl)[nH]n2)c(O)c1	.	.	.
COCCN1C=C(C(=O)OC)C(c2ccc(OC)c(OC)c2)C(C(=O)OC)=C1	.	.	.
COc1ccc(S(=O)(=O)Nc2cc3c(C(C)=O)c(C)oc3c3ccccc23)cc1	/	/	2
Cc1cc(F)ccc1S(=O)(=O)Nc1ccccc1C(=O)Nc1ncn[nH]1	.	.	2.9
CCOC(=O)CSC1=NC(=O)CS1	.	.	.
CSC(=NC#N)N1CCN(c2ccc(Cl)cc2)CC1	/	/	.
COC(=O)CP(=O)(c1ccccc1)c1ccccc1	/	/	.
Nc1ncnc2nc(Sc3ccc(Cl)cc3)[nH]c12	.	.	.
CCOC(=O)c1ccc(N2C(=O)C(O)=C(C(C)=O)C2c2ccccn2)cc1 (configuration not stated)	.	.	.
CCCCN(C(=O)CSc1nnc(Nc2ccc(C)c(C)c2)s1)c1c(N)n(Cc2ccccc2)c(=O)[nH]c1=O	/	/	.
CN(C)CCNC(=O)Cn1nc(C(F)F)cc1C1CC1	.	.	.
CC1CCc2c(sc3nc(CN4CCOCC4)nc(NS(=O)(=O)c4cccc([N+](=O)[O-])c4)c23)C1 (configuration not stated)	/	/	2.1
SMILES	Ec RNAP inh	TNAP act mid DEA	PLAP act
Cc1ccc(SCc2[nH]nc3c2C2(C(=O)Nc4ccc(F)cc42)C(C#N)=C(N)O3)cc1 (configuration not stated)	/	/	2
Nc1n[nH]c(-c2ccccc2)n1	/	/	.
CN(C)Cc1nc2c(c(=O)[nH]1)C(C)(C)Cc1ccccc1-2	/	/	2.3
Cc1c(C(=O)Nc2ccc(Cl)cc2)c2ccccn2c1C(=O)c1ccc(F)cc1	/	/	.
Clc1ccc(C2=Nn3c(nnc3-c3n[nH]c4c3CCC4)SC2)cc1Cl	.	.	/
CC(=O)c1nn(-c2cccc(Cl)c2)cc1C(=O)c1ccco1	.	.	.
O=C(Nc1ccc(Oc2cccc3ccccc23)cc1)c1ccco1	/	/	.
Oc1ccc(Cl)cc1-c1cc(-c2ccccc2)n[nH]1	.	.	.
CCOC(=O)c1ccc(NS(=O)(=O)c2cc(-c3nnnn3CC)ccc2OC)cc1	.	.	/
COc1ccc(C(C(=O)NC(C)(C)C)N(CC2CCCO2)C(=O)CCC(=O)Nc2cc(C)on2)cc1 (configuration not stated)	/	/	.
O=C(NNC(=O)c1ccc(SCC2CCCO2)c([N+](=O)[O-])c1)c1ccc(Cl)c([N+](=O)[O-])c1 (configuration not stated)	/	/	2.4
COc1ccc(N/C(N)=N/c2nc(CSc3ccc(Cl)cc3)cc(=O)[nH]2)cc1	/	/	2
COC(=O)c1sccc1-c1ccc(/C=N/OC(=O)c2ccccc2)o1	/	/	.
COC(=O)c1cc(COc2ccc3c(c2)oc(=O)c2ccccc23)c(C)o1	/	/	.
COc1cccc(NC(=O)CSCc2n[nH]c(=O)[nH]2)c1	.	.	.
CCCCOc1cccc(-c2cc(C(=O)NNC(=S)NCC)c3ccccc3n2)c1	/	/	.
COC(=O)c1cn[nH]c1NC(=S)Nc1ccc(C)cc1Cl	/	/	.
Cc1ccc(N2C(=O)c3n[nH]c(C)c3C2c2cccnc2)cc1 (configuration not stated)	.	.	2.1
CCC1Oc2ccc(C)cc2N(CC(=O)NCC2COc3ccccc3O2)C1=O (configuration not stated)	/	/	.
O=C(CSc1ncn[nH]1)Nc1nnc(-c2ccccc2)s1	.	.	2.3
COc1ccc(C2C(C(=O)OCC(=O)Nc3ccc(C)cc3)CCC(=O)N2c2ccc(OC)cc2)cc1 (configuration not stated)	/	/	2.4
COc1ccccc1OCCCCN1CCN(c2ccccc2OC)CC1	/	/	2.2
CC(=O)Nc1cc(NC(C)=O)cc(C(=O)NC(C)(C)C)c1	.	.	.
COc1ccc(O)c(-c2[nH]ncc2C(=O)c2ccccc2)c1	.	.	/
COCCn1c(SCc2nc3ccccc3s2)nc2ccccc21	.	.	.
SMILES	Ec RNAP inh	TNAP act mid DEA	PLAP act
O=C(NC1CC2CCCC(C1)N2Cc1ccco1)NC12CC3CC(CC(C3)C1)C2 (configuration not stated)	.	.	2.2
O=C(c1coc2ccccc2c1=O)N1CCN(c2cccc(C(F)(F)F)c2)CC1	.	.	.
COc1cc(NC(=O)CSCc2cnn(-c3ccccc3)c2-n2cccc2)cc(OC)c1	.	.	/
CC(C)c1ccc(N(CC(=O)NCCSC(C)(C)C)S(C)(=O)=O)cc1	/	/	.
CCOc1c(Br)cc(CNc2ncn[nH]2)cc1OC	.	.	.
Cc1c(F)cccc1NC(=O)CSCC(=O)Nc1ccccc1	/	/	.
CN(c1ccc(C(=O)Nc2ccccc2C(F)(F)F)cc1)S(C)(=O)=O	.	.	.
COCC(C)n1c(C)cc(C(=O)COc2ccc(S(=O)(=O)N3CCOCC3)cc2Cl)c1C (configuration not stated)	.	.	2
C1CCC2(CC1)C1=C(CCCC1)Nc1nnnn12	.	.	.
CC(=O)c1cccc(NC(=O)C2CCN(S(=O)(=O)c3ccccc3)CC2)c1	/	/	.
C=CCn1c(SCc2nc3ccccc3[nH]2)nnc1-c1ccccn1	.	.	2
Cc1nc2ccc(S(=O)(=O)Nc3ccccc3C)cc2s1	.	.	.
Cc1ccc2c(c1)c1cccc3c1n2CCN3CCC(N)=O	.	.	.
Cc1[nH]nc2c1C1(C(=O)Nc3ccc([N+](=O)[O-])cc31)C(C#N)=C(N)O2 (configuration not stated)	/	/	.
O=C(CN1CCCCCC1)N/N=C/c1cccs1	/	/	2.5
O=C(NNC(=O)C1CCCCC1)c1cnccn1	/	/	2
COC(=O)c1cn[nH]c1NC(=S)Nc1ccc(Cl)c(Cl)c1	/	/	2.5
CCN1CCN(c2nc3ccccc3nc2C(C#N)S(=O)(=O)c2ccc(C)cc2)CC1 (configuration not stated)	/	/	.
CC(CN1CCN(c2ccccc2)CC1)c1ccccc1 (configuration not stated)	/	/	.
CCOC(=O)C1=C(CSc2nc3ccccc3s2)NC(=O)NC1c1ccc(OC)cc1 (configuration not stated)	/	/	.

Screening results (PubChem)
